Source: the supplement of paper PMC11732987, “Enantioselective OTUD7B fragment discovery through chemoproteomics screening and high-throughput optimisation” (Communications Chemistry, 2025)

Experiments:
Experiment in all cases: log2 ratio of Biotin-Ahx-Ub-VS probe labelling (fragment/DMSO); higher = less target engagement (more negative = stronger competition), active = hit call of the paper (q ≤ 0.05, log2 ratio ≤ -1)
Settings in all cases: compound concentration: 200 uM; treatment time: 3 h
USP34 = USP34 (UniProt Q70CQ2)
How it was run: (§1)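 Each value is an average log2 ratio of fragment to vehicle, tested by unpaired t-test. The underlying Spectronaut label-free quantities were global-median-normalised, and only proteins with ≥2 unique peptides were included. Triplicate HEK293T lysate samples (495 µg) were exposed to fragment at 200 µM or vehicle for 3 h, then to Biotin-Ahx-Ub-VS at 0.5 µM final for 1 h, before NeutrAvidin enrichment of labelled DUBs, LysC and trypsin digestion, and diaPASEF LC-MS/MS.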

USP36 = target: T1, USP36 (UniProt Q9P275)
T1 sequence (whole entry): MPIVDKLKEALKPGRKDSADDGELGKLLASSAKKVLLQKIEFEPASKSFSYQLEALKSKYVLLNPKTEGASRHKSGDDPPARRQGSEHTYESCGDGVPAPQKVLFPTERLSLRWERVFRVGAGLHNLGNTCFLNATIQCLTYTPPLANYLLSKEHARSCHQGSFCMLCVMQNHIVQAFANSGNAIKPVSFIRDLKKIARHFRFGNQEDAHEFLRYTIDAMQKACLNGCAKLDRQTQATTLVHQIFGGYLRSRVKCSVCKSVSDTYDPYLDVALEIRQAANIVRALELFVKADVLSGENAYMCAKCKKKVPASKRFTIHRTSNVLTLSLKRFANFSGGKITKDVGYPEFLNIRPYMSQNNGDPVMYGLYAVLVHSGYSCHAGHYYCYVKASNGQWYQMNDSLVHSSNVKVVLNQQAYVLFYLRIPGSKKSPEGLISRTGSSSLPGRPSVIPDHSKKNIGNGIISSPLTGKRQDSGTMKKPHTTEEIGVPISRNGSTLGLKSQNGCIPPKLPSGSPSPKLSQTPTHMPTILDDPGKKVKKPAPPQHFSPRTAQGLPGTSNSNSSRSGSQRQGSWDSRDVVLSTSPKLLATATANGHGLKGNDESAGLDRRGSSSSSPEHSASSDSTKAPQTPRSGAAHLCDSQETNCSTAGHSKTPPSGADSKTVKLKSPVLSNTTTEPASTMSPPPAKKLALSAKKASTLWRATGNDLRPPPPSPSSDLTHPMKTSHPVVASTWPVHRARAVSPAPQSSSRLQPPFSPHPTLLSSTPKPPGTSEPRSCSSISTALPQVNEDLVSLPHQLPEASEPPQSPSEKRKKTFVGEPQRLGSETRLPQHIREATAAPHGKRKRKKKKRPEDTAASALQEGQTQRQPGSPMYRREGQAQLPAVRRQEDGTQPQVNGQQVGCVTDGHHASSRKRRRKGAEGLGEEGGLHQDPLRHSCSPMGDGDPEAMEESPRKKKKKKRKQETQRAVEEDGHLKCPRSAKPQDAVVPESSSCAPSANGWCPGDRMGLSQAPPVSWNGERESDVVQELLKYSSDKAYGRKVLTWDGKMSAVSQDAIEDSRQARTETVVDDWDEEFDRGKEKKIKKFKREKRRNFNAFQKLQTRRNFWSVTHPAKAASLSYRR
How it was run: as §1

USP38 = target: T2, USP38 (UniProt Q8NB14)
T2 sequence (whole entry): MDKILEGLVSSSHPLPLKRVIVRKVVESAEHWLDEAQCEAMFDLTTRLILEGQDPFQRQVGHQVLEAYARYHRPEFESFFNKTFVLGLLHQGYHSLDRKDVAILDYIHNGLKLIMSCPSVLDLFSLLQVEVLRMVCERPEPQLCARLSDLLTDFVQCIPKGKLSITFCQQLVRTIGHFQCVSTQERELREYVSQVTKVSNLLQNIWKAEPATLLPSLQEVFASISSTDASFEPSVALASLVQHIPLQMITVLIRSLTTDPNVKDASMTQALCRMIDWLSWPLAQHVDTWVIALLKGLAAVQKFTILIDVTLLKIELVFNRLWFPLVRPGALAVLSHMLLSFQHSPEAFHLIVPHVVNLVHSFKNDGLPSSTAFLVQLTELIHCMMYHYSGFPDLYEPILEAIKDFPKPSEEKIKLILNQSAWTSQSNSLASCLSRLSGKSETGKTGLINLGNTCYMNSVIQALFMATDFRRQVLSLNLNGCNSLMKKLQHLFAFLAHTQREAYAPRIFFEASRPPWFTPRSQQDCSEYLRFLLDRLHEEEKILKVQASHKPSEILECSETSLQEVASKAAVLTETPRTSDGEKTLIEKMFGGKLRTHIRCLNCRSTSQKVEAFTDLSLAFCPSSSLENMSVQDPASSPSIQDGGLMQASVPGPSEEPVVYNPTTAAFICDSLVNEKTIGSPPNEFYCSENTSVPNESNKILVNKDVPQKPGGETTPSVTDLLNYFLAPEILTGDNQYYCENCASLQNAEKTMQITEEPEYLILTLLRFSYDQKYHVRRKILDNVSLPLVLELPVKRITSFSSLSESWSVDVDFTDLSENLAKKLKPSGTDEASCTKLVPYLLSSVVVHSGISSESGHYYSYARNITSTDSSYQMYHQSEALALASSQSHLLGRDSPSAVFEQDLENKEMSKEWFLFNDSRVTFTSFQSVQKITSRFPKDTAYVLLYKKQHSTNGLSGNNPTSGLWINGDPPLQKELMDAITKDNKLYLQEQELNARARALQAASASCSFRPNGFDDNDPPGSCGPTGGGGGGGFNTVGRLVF
How it was run: as §1

USP39 = target: T3, USP39 (UniProt Q53GS9)
T3 sequence (whole entry): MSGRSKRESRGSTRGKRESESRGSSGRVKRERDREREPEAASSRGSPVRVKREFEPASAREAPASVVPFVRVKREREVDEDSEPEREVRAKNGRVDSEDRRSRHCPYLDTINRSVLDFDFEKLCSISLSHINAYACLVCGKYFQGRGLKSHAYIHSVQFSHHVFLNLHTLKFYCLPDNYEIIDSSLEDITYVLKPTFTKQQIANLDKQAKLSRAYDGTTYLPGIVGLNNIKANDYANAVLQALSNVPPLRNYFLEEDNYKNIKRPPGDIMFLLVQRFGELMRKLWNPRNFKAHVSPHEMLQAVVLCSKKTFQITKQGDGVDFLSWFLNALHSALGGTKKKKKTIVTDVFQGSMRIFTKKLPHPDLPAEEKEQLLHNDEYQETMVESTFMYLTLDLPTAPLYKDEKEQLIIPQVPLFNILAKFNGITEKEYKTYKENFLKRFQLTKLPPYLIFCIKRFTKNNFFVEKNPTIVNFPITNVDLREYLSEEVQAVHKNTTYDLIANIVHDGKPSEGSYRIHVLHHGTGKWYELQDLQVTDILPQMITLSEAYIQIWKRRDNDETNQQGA
How it was run: as §1

USP4 = target: T4, USP4 (UniProt Q13107)
T4 sequence (whole entry): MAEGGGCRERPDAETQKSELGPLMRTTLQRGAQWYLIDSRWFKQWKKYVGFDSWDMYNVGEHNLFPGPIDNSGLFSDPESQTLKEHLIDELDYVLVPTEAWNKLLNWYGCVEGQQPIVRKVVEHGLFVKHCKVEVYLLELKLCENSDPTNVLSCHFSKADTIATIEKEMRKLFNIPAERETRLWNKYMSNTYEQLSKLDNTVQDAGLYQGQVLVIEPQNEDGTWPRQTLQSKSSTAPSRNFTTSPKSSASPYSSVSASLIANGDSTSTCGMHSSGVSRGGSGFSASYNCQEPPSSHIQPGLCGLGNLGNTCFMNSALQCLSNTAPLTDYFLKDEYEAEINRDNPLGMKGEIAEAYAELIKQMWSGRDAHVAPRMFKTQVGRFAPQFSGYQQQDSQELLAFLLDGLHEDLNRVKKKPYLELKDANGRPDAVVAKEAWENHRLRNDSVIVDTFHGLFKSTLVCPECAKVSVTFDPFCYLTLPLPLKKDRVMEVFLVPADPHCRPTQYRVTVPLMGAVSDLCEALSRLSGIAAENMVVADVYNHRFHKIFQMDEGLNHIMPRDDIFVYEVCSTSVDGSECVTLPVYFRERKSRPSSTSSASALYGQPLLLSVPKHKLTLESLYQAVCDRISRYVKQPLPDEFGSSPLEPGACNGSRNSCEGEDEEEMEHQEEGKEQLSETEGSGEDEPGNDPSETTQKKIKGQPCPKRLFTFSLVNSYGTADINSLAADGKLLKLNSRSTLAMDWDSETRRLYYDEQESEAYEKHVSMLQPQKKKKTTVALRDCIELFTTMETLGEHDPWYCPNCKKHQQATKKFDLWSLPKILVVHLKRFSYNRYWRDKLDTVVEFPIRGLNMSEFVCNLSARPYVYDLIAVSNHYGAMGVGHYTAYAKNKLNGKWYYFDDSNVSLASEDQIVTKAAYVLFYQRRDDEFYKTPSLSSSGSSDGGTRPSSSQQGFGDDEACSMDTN
How it was run: as §1

Measured: log2 ratio of Biotin-Ahx-Ub-VS probe labelling

Chain of USP34 (Q70CQ2 whole entry, the tested form may be a part): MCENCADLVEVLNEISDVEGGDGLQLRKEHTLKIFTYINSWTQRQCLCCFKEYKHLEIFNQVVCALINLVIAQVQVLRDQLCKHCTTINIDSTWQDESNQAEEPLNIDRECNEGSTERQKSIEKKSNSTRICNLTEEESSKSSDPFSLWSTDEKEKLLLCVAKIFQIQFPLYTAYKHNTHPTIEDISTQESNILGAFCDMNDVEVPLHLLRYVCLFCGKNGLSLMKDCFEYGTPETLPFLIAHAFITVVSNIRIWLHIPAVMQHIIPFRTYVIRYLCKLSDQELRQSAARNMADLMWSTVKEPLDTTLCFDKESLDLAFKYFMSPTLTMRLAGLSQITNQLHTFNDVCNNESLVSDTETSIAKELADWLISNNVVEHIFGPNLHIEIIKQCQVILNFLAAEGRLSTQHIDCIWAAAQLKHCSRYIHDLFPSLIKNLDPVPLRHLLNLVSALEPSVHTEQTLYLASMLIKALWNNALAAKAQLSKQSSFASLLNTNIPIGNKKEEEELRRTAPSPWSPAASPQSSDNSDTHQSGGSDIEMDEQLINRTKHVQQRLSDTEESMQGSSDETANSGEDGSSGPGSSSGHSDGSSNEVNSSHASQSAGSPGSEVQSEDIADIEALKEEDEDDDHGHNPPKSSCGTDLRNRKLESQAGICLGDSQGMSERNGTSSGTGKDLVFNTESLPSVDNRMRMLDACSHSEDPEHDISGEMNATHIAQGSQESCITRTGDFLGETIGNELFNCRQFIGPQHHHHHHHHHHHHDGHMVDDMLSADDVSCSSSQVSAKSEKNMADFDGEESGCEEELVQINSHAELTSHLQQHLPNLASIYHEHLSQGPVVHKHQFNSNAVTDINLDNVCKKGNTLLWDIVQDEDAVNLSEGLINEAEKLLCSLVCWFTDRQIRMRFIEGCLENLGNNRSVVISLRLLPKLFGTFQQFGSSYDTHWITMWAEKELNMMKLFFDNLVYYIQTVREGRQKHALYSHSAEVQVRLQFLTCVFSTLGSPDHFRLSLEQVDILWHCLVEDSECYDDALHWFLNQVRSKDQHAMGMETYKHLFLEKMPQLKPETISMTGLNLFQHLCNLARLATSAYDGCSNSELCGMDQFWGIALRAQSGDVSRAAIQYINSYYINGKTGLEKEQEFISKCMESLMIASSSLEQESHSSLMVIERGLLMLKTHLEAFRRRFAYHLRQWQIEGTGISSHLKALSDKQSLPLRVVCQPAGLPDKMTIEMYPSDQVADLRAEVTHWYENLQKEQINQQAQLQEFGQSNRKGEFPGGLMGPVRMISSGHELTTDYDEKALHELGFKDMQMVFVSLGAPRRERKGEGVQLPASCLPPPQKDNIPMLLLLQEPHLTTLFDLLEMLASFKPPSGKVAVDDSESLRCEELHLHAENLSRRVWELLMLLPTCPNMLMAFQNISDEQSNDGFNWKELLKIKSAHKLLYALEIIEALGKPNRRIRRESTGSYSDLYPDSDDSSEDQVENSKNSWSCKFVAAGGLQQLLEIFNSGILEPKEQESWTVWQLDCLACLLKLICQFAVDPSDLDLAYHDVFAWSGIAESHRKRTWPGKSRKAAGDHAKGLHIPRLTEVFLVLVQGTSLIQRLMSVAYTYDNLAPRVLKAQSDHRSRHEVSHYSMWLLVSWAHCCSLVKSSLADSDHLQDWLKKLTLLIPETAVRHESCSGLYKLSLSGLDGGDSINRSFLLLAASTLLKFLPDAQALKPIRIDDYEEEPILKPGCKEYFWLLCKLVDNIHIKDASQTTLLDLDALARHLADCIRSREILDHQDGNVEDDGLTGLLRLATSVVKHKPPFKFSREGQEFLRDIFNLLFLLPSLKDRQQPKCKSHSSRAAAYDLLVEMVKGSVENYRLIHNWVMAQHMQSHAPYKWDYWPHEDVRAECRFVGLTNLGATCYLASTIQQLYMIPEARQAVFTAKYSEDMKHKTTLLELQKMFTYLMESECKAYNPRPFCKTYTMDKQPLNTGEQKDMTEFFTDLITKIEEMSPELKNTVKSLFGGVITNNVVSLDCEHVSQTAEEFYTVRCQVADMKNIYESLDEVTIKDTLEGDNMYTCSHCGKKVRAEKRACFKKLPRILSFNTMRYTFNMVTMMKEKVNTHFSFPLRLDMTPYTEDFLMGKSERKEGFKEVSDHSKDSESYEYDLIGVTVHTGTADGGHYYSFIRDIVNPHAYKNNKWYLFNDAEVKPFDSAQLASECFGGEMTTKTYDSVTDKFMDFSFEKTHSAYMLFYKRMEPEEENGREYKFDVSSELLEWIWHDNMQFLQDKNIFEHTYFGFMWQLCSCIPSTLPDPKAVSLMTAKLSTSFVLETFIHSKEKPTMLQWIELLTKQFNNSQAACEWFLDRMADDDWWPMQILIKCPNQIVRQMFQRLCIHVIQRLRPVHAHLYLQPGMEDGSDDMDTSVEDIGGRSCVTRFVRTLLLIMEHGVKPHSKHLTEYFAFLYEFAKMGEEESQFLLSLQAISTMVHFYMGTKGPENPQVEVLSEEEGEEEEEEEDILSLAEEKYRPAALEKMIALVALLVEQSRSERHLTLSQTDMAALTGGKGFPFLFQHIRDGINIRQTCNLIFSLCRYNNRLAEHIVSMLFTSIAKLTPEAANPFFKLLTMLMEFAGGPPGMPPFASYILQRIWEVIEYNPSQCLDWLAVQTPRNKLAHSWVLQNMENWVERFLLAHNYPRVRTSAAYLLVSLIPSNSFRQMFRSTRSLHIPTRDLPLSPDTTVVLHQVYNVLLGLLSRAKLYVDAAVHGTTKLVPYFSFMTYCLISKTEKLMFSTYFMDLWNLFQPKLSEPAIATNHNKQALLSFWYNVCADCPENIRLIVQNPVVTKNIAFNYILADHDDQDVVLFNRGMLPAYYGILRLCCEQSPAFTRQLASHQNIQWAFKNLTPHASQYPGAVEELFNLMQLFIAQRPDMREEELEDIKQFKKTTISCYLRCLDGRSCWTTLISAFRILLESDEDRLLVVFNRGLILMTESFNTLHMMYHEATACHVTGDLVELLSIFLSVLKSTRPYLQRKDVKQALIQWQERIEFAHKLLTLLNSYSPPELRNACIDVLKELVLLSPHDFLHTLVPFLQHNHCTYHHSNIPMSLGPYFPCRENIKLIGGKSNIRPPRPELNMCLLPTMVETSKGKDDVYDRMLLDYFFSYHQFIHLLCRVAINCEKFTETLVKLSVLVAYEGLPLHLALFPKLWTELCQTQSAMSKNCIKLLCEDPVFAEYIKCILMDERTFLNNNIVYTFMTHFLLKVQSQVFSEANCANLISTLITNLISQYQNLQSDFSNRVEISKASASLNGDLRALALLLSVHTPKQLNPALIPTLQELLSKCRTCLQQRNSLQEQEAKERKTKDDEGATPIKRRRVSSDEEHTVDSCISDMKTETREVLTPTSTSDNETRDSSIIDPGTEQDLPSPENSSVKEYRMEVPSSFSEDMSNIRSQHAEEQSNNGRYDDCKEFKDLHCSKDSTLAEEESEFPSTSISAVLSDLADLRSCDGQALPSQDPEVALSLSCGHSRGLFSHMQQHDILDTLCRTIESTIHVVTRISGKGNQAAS

CNC(=O)C1(NC(=O)CCl)CCCCC1
inactive: USP34 0.0737 | USP36 0.00681 | USP38 0.142 | USP39 0.392 | USP4 0.249
